Measured values: PubChem BioAssay (NCATS)
Records with an inconclusive call do not appear. Calls of active or inactive are those of the source. The call rests on the fitted dose curve; in most records, active means well fitted curve in the direction sought with a large enough effect; inconclusive means small, poorly fitted or top-dose-only effect, or another doubt; inactive means no such curve, though single readings can be large; an effect the other way counts as inactive or inconclusive.

How the values were obtained:
[1] = tested on: HACAT; experiment: qHTS assay to identify novel small-molecules to repurpose for Merkel cell carcinoma treatment (AID 1296009); settings: MCC and control cell lines, CellTiter-Glo viability, 72 h; at 44.8 µM (top of the series) unless noted; further: nearly all actives have a fitted effect of over 60% in size
Procedure, shortened: (§1)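 CellTiter-Glo luminescence after 72 hr compound exposure at 37 degree celsius gave cell viability. Libraries NPC and MIPE were run as 8- and 11-point dose responses; RLUs normalized to DMSO (negative) and no-cell (cytotoxicity) controls.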

[2] = tested on: NIH3T3; experiment: as above; settings: MCC and control cell lines, CellTiter-Glo viability, 72 h; at 44.8 µM (top of the series) unless noted
Procedure, shortened: as §1

[3] = tested on: C33A; experiment: Primary qHTS to identify gynecologic anti-cancer compounds using libraries of approved drugs and bioactive compounds (AID 1345084); settings: Gynecologic cancer cell panel viability, ATPlite luminescence, 48 h; series mostly up to 57.5 µM; further: on the % scale 0 is the no-effect control and ±100 the full control effect; nearly all actives have a fitted effect of over 55% in size
Procedure, shortened: (§2)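 Five-concentration response, 48 h; readout is ATP-driven luciferase luminescence.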

[4] = tested on: CAOV3; experiment: as above; settings: Gynecologic cancer cell panel viability, ATPlite luminescence, 48 h; series mostly up to 57.5 µM
Procedure, shortened: as §2

[5] = tested on: CASKI; experiment: as above; settings: Gynecologic cancer cell panel viability, ATPlite luminescence, 48 h; series mostly up to 57.5 µM
Procedure, shortened: as §2

[6] = tested on: Es-2; experiment: as above; settings: Gynecologic cancer cell panel viability, ATPlite luminescence, 48 h; series mostly up to 57.5 µM
Procedure, shortened: as §2

[7] = tested on: HeLa; experiment: as above; settings: Gynecologic cancer cell panel viability, ATPlite luminescence, 48 h; series mostly up to 57.5 µM
Procedure, shortened: as §2

[8] = tested on: Hek293T; experiment: as above; settings: Gynecologic cancer cell panel viability, ATPlite luminescence, 48 h, control line for the selectivity index; series mostly up to 57.5 µM
Procedure, shortened: as §2

[9] = tested on: JEG-3; experiment: as above; settings: Gynecologic cancer cell panel viability, ATPlite luminescence, 48 h; series mostly up to 57.5 µM
Procedure, shortened: as §2

C=C1C(O)C(OC(=O)c2ccccc2)C2C(C)(C(=O)O)CCCC2(C)C1CC/C(C)=C\CO (configuration not stated)
inactive: outcome [1] inactive [at 17.4 µM] | outcome [2] inactive [at 17.4 µM] | Potency [3] | Potency [4] | outcome [5] | Potency [6] | Potency [7] | Potency [8] | Potency [9]

C=C1[C@H](OC(C)=O)[C@H]2[C@@H](OC(C)=O)C(C)C[C@]2(OC(C)=O)C(=O)[C@H](C)/C=C/C(C)(C)C(=O)[C@H](OC(=O)C(C)C)[C@H]1OC(C)=O (some centres not stated)
inactive: outcome [1] inactive [at 17.4 µM] | outcome [2] inactive [at 17.4 µM] | Potency [3] | Potency [4] | outcome [5] | Potency [6] | Potency [8] | Potency [9]

Cc1ccccc1-n1nc(-c2c(-c3ccc(F)cc3)nn3c2NC[C@@H](CO)C3)ccc1=O
inactive: outcome [1] | outcome [2] | Potency [3] | Potency [4] | outcome [5] | Potency [6] | Potency [8] | Potency [9]

COc1cc(C2OCC3(O)C(c4ccc(O[C@@H]5O[C@H](CO)[C@@H](O)[C@H](O)[C@H]5O)c(OC)c4)OCC23O)ccc1O (some centres not stated)
inactive: outcome [1] inactive [at 17.4 µM] | outcome [2] inactive [at 17.4 µM] | Potency [3] | Potency [4] | outcome [5] | Potency [6] | Potency [7] | Potency [9]

Fc1ccc(-c2c3cccc(C(F)(F)F)c3nn2Cc2ccc(F)cc2Cl)cc1
inactive: outcome [1] | outcome [2] | Potency [3] | Potency [4] | outcome [5] | Potency [6] | Potency [7] | Potency [8] | Potency [9]

O=C(O)Cc1cn([C@@H]2OC[C@@H](O[C@@H]3O[C@H](CO)[C@@H](O)[C@H](O)[C@H]3O)[C@H](O)[C@H]2O[C@@H]2O[C@H](CO)[C@@H](O)[C@H](O)[C@H]2O)c2ccccc12
inactive: outcome [1] inactive [at 17.4 µM] | outcome [2] inactive [at 17.4 µM] | Potency [3] | Potency [4] | outcome [5] | Potency [6] | Potency [7] | Potency [8] | Potency [9]

C=C1C(O)C(O)C2(CC3C(C)=CCC4C(C)(C(=O)O)CCCC34C)OC2C1O (configuration not stated)
inactive: outcome [1] | outcome [2] | Potency [3] | Potency [4] | outcome [5] | Potency [6] | Potency [7] | Potency [8] | Potency [9]

COc1ccccc1CN[C@H]1CCCN[C@H]1c1ccccc1
inactive: outcome [1] | outcome [2] | Potency [3] | Potency [4] | outcome [5] | Potency [6] | Potency [7] | Potency [8] | Potency [9]

CC(C)=CCC[C@](C)(O[C@@H]1O[C@H](CO[C@@H]2OC[C@H](O)[C@H](O)[C@H]2O)[C@@H](O)[C@H](O)[C@H]1O)[C@H]1CC[C@]2(C)[C@@H]1[C@H](O)C[C@@H]1[C@@]3(C)CC[C@H](O[C@@H]4O[C@H](CO)[C@@H](O)[C@H](O)[C@H]4O[C@@H]4O[C@H](CO)[C@@H](O)[C@H](O)[C@H]4O)C(C)(C)[C@@H]3CC[C@]12C
inactive: outcome [1] inactive [at 17.4 µM] | outcome [2] inactive [at 17.4 µM] | Potency [3] | Potency [4] | outcome [5] | Potency [6] | Potency [7] | Potency [8] | Potency [9]

O=[N+]([O-])c1cc(Cl)ccc1S(=O)(=O)N1CCN(Cc2ccccc2)CC1
inactive: outcome [1] | outcome [2] | Potency [3] | Potency [4] | outcome [5] | Potency [6] | Potency [7] | Potency [9]

CC1=C(CO)C2(C)CCCC(C)(C)C2C(O)C1O (configuration not stated)
inactive: outcome [1] | outcome [2] | Potency [3] | Potency [4] | outcome [5] | Potency [6] | Potency [7] | Potency [8] | Potency [9]

CC1OC(OC2CCC3(C)C(CCC4(C)C3C=CC35OCC6(CCC(C)(C)CC63)CCC45C)C2(C)CO)C(OC2OC(CO)C(O)C(O)C2O)C(O)C1OC1OC(CO)C(O)C(O)C1O (configuration not stated)
inactive: outcome [1] inactive [at 9.27 µM] | outcome [2] inactive [at 9.27 µM] | activity change, negative = cytotoxicity [3] 0.873% [at 11.6 µM] | activity change, negative = cytotoxicity [4] 14% [at 11.6 µM] | activity change, negative = cytotoxicity [5] 3.54% [at 11.6 µM] | activity change, negative = cytotoxicity [6] -0.667% [at 11.6 µM] | activity change, negative = cytotoxicity [7] 5.87% [at 11.6 µM] | activity change, negative = cytotoxicity [8] 6.69% [at 11.6 µM] | activity change, negative = cytotoxicity [9] 8.45% [at 11.6 µM]

CCOC(=O)CSc1nc2c(sc3ccccc32)c(=O)n1CCCN1CCCC1
inactive: outcome [1] | outcome [2] | Potency [3] | Potency [4] | outcome [5] | Potency [6] | Potency [8] | Potency [9]

CC(=O)c1ccc(O[C@@H]2OC[C@@H](O)[C@H](O)[C@H]2O[C@]2(CO)O[C@H](CO)[C@@H](O)[C@@H]2O)c(O)c1
inactive: outcome [1] inactive [at 17.4 µM] | outcome [2] inactive [at 17.4 µM] | Potency [3] | Potency [4] | outcome [5] | Potency [6] | Potency [7] | Potency [8] | Potency [9]

OC[C@@]1(O)CO[C@H](OC[C@H]2O[C@@H](OC(CCCCc3ccc(O)cc3)CCc3ccc(O)cc3)[C@H](O[C@H]3OC[C@](O)(CO)[C@H]3O)[C@@H](O)[C@@H]2O)[C@@H]1O (some centres not stated)
inactive: outcome [1] inactive [at 17.4 µM] | outcome [2] inactive [at 17.4 µM] | Potency [3] | Potency [4] | outcome [5] | Potency [6] | Potency [7] | Potency [8] | Potency [9]

COc1cc(C)c(C(=O)OC2C(C)OC(OC3CCC(C)C4C3C=C(C)C3/C(C)=C\CC/C(C)=C/C5(C)C=C(C(=O)O)C(C)CC56OC(=O)/C(=C(\O)C34C)C6=O)C(O)C2O)c(OC)c1 (configuration not stated)
inactive: outcome [1] inactive [at 9.27 µM] | outcome [2] inactive [at 9.27 µM] | activity change, negative = cytotoxicity [3] 17.6% [at 11.6 µM] | activity change, negative = cytotoxicity [4] 11.9% [at 11.6 µM] | activity change, negative = cytotoxicity [5] 0.731% [at 11.6 µM] | activity change, negative = cytotoxicity [6] 6.73% [at 11.6 µM] | activity change, negative = cytotoxicity [7] -3.64% [at 11.6 µM] | activity change, negative = cytotoxicity [8] 6.05% [at 11.6 µM] | activity change, negative = cytotoxicity [9] -0.361% [at 11.6 µM]

CC(C)=CCC/C(C)=C/CO[C@@H]1O[C@H](CO[C@@H]2O[C@@H](CO)[C@H](O)[C@H]2O)[C@@H](O)[C@H](O)[C@H]1O
inactive: outcome [1] inactive [at 17.4 µM] | outcome [2] inactive [at 17.4 µM] | Potency [3] | Potency [4] | outcome [5] | Potency [6] | Potency [7] | Potency [8] | Potency [9]

OC[C@H]1O[C@@H](OCc2ccccc2)[C@H](O[C@@H]2OC[C@@H](O)[C@H](O)[C@H]2O)[C@@H](O)[C@@H]1O
inactive: outcome [1] inactive [at 17.4 µM] | outcome [2] inactive [at 17.4 µM] | Potency [3] | outcome [5] | Potency [6] | Potency [7] | Potency [8] | Potency [9]

C=C1[C@H]2CCC3[C@]4(C)CCC[C@@](C)(C(=O)O)C4CC[C@]3(C2)[C@H]1OC(C)=O (some centres not stated)
inactive: outcome [1] | outcome [2] | Potency [3] | Potency [4] | outcome [5] | Potency [6] | Potency [7] | Potency [8] | Potency [9]

CCC(C)/C=C(C)/C=C/C1=CC2=C(Cl)C(=O)C(C)(OC(C)=O)C(=O)C2=CN1C(CCC(=O)O)C(=O)O (configuration not stated)
inactive: outcome [1] inactive [at 17.4 µM] | outcome [2] inactive [at 17.4 µM] | Potency [3] | Potency [4] | outcome [5] | Potency [6] | Potency [7] | Potency [9]

C[C@@H]1O[C@@H](O[C@H]2[C@H](O[C@H]3[C@H](O[C@H]4CC[C@@]5(C)C(CC[C@]6(C)C5CC=C5[C@@H]7CC(C)(C)C[C@@H](O)[C@]7(C)CC[C@]56C)[C@@]4(C)CO)O[C@H](C(=O)O)[C@@H](O)[C@@H]3O)O[C@H](CO)[C@H](O)[C@@H]2O)[C@H](O)[C@H](O)[C@H]1O (some centres not stated)
inactive: outcome [1] inactive [at 9.27 µM] | outcome [2] inactive [at 9.27 µM] | activity change, negative = cytotoxicity [3] -1.56% [at 11.6 µM] | activity change, negative = cytotoxicity [4] 6.93% [at 11.6 µM] | activity change, negative = cytotoxicity [5] 9.29% [at 11.6 µM] | activity change, negative = cytotoxicity [6] 0.369% [at 11.6 µM] | activity change, negative = cytotoxicity [7] 7.52% [at 11.6 µM] | activity change, negative = cytotoxicity [8] -1.54% [at 11.6 µM] | activity change, negative = cytotoxicity [9] 7.46% [at 11.6 µM]

O=C(O)CC(CCc1ccccc1)OC1OC(CO)C(O)C(O)C1O (configuration not stated)
inactive: outcome [1] | outcome [2] | Potency [3] | outcome [5] | Potency [6] | Potency [7] | Potency [9]

CN[C@H](CNC(=O)N1CCC[C@@H]([C@@H](OCCNC(=O)OC)c2cccc(Cl)c2)C1)C[C@H]1CCCOC1
inactive: outcome [1] | outcome [2] | Potency [3] | outcome [5] | Potency [6] | Potency [7] | Potency [8] | Potency [9]

CC1=C2CC(O)(C(C)(C)O)C(O[C@@H]3O[C@H](CO)[C@@H](O)[C@H](O)[C@H]3O)CC(C)C2CC1=O (some centres not stated)
inactive: outcome [1] inactive [at 17.4 µM] | outcome [2] inactive [at 17.4 µM] | Potency [3] | outcome [5] | Potency [6] | Potency [7] | Potency [8] | Potency [9]

C=C1CC/C=C(/CO)C(=O)C[C@@H]2[C@@H]1C[C@@]2(C)COC(C)=O
inactive: outcome [1] | outcome [2] | Potency [3] | outcome [5] | Potency [6] | Potency [7] | Potency [8] | Potency [9]

Cc1ccc(C)c(S(=O)(=O)n2cnc3ccccc32)c1
inactive: outcome [1] | outcome [2] | Potency [3] | outcome [5] | Potency [6] | Potency [7] | Potency [8] | Potency [9]

C/C(=C\C(=O)C[C@@]12C(=O)O[C@]3(C)CC[C@H]1C[C@H]23)C(N)=O
inactive: outcome [1] | outcome [2] | Potency [3] | outcome [5] | Potency [6] | Potency [7] | Potency [8] | Potency [9]

OC[C@H]1O[C@@H](OCCc2ccccc2)[C@H](O[C@@H]2OC[C@@H](O)[C@H](O)[C@H]2O)[C@@H](O)[C@@H]1O
inactive: outcome [1] inactive [at 17.4 µM] | outcome [2] inactive [at 17.4 µM] | Potency [3] | outcome [5] | Potency [6] | Potency [7] | Potency [8] | Potency [9]
